Compound activity from PubChem BioAssay.
Only some compounds are listed: those with a hit (about 19% of all), similar ones and a draw of the others.
IL-1B inflam inh – qHTS for Inhibitors of Inflammasome Signaling: IL-1-beta AlphaLISA Primary Screen; THP-1 LPS/ATP IL-1B secretion, AlphaLISA, 16 h; stronger effect = lower value; activity change, % at 57.5 µM; hit rate 4.7% among 360,000; in the data active means activity change below about -50%; inconclusive means mostly about -30% to -49%
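Secreted IL-1B measured by AlphaLISA bead assay after 16 h compound exposure of THP-1 cells; compounds (final up to 57.5 uM) added 1 h before LPS (250 ng/mL) and ATP (1.25 mM) stimulation; lower signal means less secretion.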
HT1080NT lethal – qHTS for induction of synthetic lethality in tumor cells producing 2HG: qHTS for the HT-1080-NT fibrosarcoma cell line; hit rate 1.6% among 360,000; HT-1080-NT fibrosarcoma viability, CellTiter-Glo ATP luminescence, 48 h; Potency, µM (doses to about 46.1 µM), without a hit: at the highest dose activity, negative = less viability, actives largely listed as cytotoxic;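 further: NT is the 2HG producing partner of a matched IDH1 knockdown line; potency means the concentration at half of the fitted maximal effect; 0% = DMSO-treated cells and -100% = media-only wells without cells; nearly all actives have a fitted effect of over 55% in size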
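HT-1080-NT fibrosarcoma cells (2HG-overproducing), 750 cells/well in RPMI with 5% FBS, dosed after 2 h and incubated 48 h at 37C. CellTiter-Glo luminescence normalized to DMSO and no-cell wells; concentration-response curves fitted and classed.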
TDP1 cell CPT – qHTS for Inhibitors of human tyrosyl-DNA phosphodiesterase 1 (TDP1): qHTS in cells in presence of CPT; Potency, µM (doses to about 46.2 µM), for the others: at the top dose activity change, negative = growth inhibition, hits mostly inhibitors; chicken DT40 Tdp1-/-;hTDP1 cells + 20 nM CPT, ATP luminescence, 48 h; hit rate 12% among 420,000; further: potency means the concentration at half of the fitted maximal effect; nearly all actives have a fitted effect of over 55% in size
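Chicken DT40 Tdp1-/- cells stably complemented with human TDP1 were seeded at 400 cells/well in medium containing 20 nM camptothecin, exposed to pin-transferred compounds, and grown at 37 °C for at least 48 hr. Viability was read as ATP luminescence.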
uPA surface inh – qHTS for Inhibitors of Cell Surface uPA Generation; cell surface uPA generation assay, qHTS; Potency, µM (doses to about 38.3 µM), for the others: top-dose activity change, negative = inhibition, most hits filed as inhibitors; hit rate 0.31% among 330,000; AID 540303, 2011; active means well fitted inhibition curve with a large enough effect; inconclusive means small, poorly fitted or top-dose-only effect; inactive means no such curve, though single readings can be large or run the other way; tested in mouse RAW 264.7 cells; further: potency means the concentration at half of the fitted maximal effect; nearly all actives have a fitted effect of over 55% in size
DT40 TDP1 no CPT – qHTS for Inhibitors of human tyrosyl-DNA phosphodiesterase 1 (TDP1): qHTS in cells in absence of CPT; DT40 Tdp1-/- hTDP1 cells, no CPT, ATP luminescence, 48 h; Potency, µM (titrated, usually from 46.2 µM), for the others: at the highest dose activity change, negative = growth inhibition, usual class: inhibitors; hit rate 15% among 420,000; AID 686978, 2013; further: potency means the concentration at half of the fitted maximal effect; nearly all actives have a fitted effect of over 55% in size
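Camptothecin absent (DMSO only). Human TDP1-complemented DT40 knockout cells, 400 cells/well, 37 °C for minimum 48 hr; ATP measured via CellTiter-Glo, 30 min dark incubation, luminescence.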
HT1080 IDH1KD tx – qHTS for induction of synthetic lethality in tumor cells producing 2HG: qHTS for the HT-1080-IDH1KD cell line; HT-1080 IDH1 knockdown viability, ATP luminescence, 48 h; Potency, µM (series often up to 46.1 µM), without a hit: at the top dose activity, negative = toxicity, actives largely listed as cytotoxic; hit rate 2% among 360,000;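 further: potency means the concentration at half of the fitted maximal effect; 0% = DMSO wells and -100% = cell-free medium wells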
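After a 2 h attachment period, IDH1KD HT-1080 cells took pin-transferred compound for 48 h at 37 °C; ATP-based luminescence after 10 min room-temperature reagent incubation reported viability.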
The depositor's hits bear a star; ? = inconclusive; / = not tested or not shown; [ ] = remark or other dose. Unless noted, the call rests on the fitted dose curve; in most records, active means well fitted curve in the direction sought with a large enough effect; inconclusive means small, poorly fitted or top-dose-only effect, or another doubt; inactive means no such curve, though single readings can be large; an effect the other way counts as inactive or inconclusive. Unless noted, on the % scale 0 is the no-effect control and ±100 the full control effect.

SMILES	IL-1B inflam inh	HT1080NT lethal	TDP1 cell CPT	uPA surface inh	DT40 TDP1 no CPT	HT1080 IDH1KD tx
COc1cccc(OC)c1CN1CCCC(C(=O)c2cccc(Cl)c2)C1 (stereo not given)	?	-19.2%	18.4µM*	9.0%	?	-13.5%
O=C1NC(=O)N(c2ccccc2)C(=O)/C1=C/C=C/c1ccco1	-100.0*	18.4µM*	4.61µM*	10µM*	4.61µM*	?
CCOC(=O)N1CCN(C(=O)Cn2ncc3c4ccccc4n(Cc4ccc(F)cc4)c3c2=O)CC1	/	/	1.64µM*	/	1.84µM*	/
C=C1C2C[C@@]3([C@@H]1O)[C@@H](C[C@@H]2O)[C@@]12C4[C@@H]3C[C@@H]1[C@@](C)(CC[C@@H]2O)CN4CC	21.8	14.0%	9.8%	2.6%	1.8%	0.6%
O=C1NCN(c2ccccc2)C12CCN(C(c1nnnn1C1CCCC1)C1CC1)CC2 (stereo not given)	-21.7	0.0%	?	/	?	-7.2%
C[C@H]1CNC(=O)c2c(C(=O)Nc3ccc(CNC(=O)OC(C)(C)C)cc3)ncn21	-12.9	-19.5%	14.6µM*	/	9.2µM*	-8.9%
CC(Nc1cc(C)cc(C)c1)=[N+](C)CCNS(=O)(=O)c1ccc(Cl)cc1	-78.7*	-0.7%	13µM*	-0.7%	-18.6%	-11.5%
CC1C(C)N1CC(O)Cn1ccnc1[N+](=O)[O-] (stereo not given)	-5.0	1.2%	?	-4.9%	?	5.5%
CCOC(=O)C1(c2ccccc2)CCN(CC(=O)Nc2ccc(C)cc2)CC1	10.1	6.7%	?	6.3%	?	0.9%
O=C(/C=C/c1ccccc1)N1Cc2ccccc2-n2nncc2C1	23.2	0.5%	-19.3%	/	?	-2.6%
CCOc1ccccc1CN1CCCC(C(=O)c2cc(F)ccc2F)C1 (stereo not given)	-15.3	-22.4%	-45.0%	0.0%	?	-26.4%
C[C@@]12CC[C@@H](c3cc4c(cc3C1)OCO4)N2c1ccccc1	29.9	15.2%	?	/	?	6.4%
C=C1CCC(O)C/C1=C\C=C1/CCCC2(C)C1CCC2C(C)CCCC(C)C (stereo not given)	/	/	23.7µM*	/	26.6µM*	/
C[C@H]1Cn2cnc(C(=O)Nc3ccc(CNC(=O)OC(C)(C)C)cc3)c2C(=O)N1	?	23.3%	?	/	13µM*	1.8%
CC(Oc1ccc(Cl)cc1Cl)C(=O)Nc1ccc(S(=O)(=O)Nc2cnc3ccccc3n2)cc1 (stereo not given)	45.8	-29.1%	?	-2.5%	25.9µM*	-20.1%
CCOC(=O)c1cc(-c2ccccc2)n(CCCC(=O)Nc2ccc(C)c(C)c2)c1C	/	/	16.4µM*	/	3.66µM*	/
COC(=O)C1=C(c2cccc(OCc3ccccc3)c2)C[C@@H]2CC[C@H]1N2C(=O)NCc1ccc(OC)cc1	-18.1	-14.9%	11.6µM*	?	16.4µM*	-15.3%
CCN(CC)c1ccc(NC(=O)c2cccc(C)c2)cc1S(=O)(=O)Nc1ccccc1OC	-29.5	5.0%	16.4µM*	7.5%	23.1µM*	0.0%
C=C(C)[C@@H]1[C@H]2OC(=O)[C@H]1[C@]1(O)C[C@H]3O[C@]34C(=O)O[C@H]2[C@]14C	0.0	1.1%	-9.8%	10.8%	4.7%	8.9%
O=C(CCCCCn1c(=S)[nH]c2ccccc2c1=O)N1CCC2(CC1)OCCO2	22.2	5.1%	-27.6%	-7.4%	-21.3%	4.0%
COc1ccc(C)cc1NC(=O)CN1CCN(CC(=O)Nc2ccccc2F)CC1	-22.8	0.2%	23.1µM*	4.9%	14.6µM*	-5.5%
CC[C@]12C=CCN3CCC4(c5cc(Br)c(OC)cc5N(C)C4[C@@](O)(C(=O)OC)[C@@H]1OC(C)=O)C32 (stereo not given in full)	0.5	-11.7%	?	1.5%	?	2.4%
COc1cc2c(cc1/C=C/[N+](=O)[O-])OCO2	-10.6	4.11µM*	5.8µM*	-21.3%	2.31µM*	8.2µM*
COC(=O)COc1cc(Cl)c(Cl)cc1Cl	/	/	16.6%	/	4.7%	/
